Apoferritin bind: candidate novel general anesthetic via apoferritin binding | Potency, µM (highest dose often 77.5 µM), for inactives: at the top dose activity change, negative = displacement, hits mostly inhibitors | AID 485281 | P02791 | hit rate 0.074% among 350,000 | apoferritin/1-aminoanthracene competitive binding, fluorescence; note: % is set by controls: 0 for no effect and ±100 for the full control effect; nearly all actives have a fitted effect of over 20% in size
Target sequence (P02791 2-175 limits assumed): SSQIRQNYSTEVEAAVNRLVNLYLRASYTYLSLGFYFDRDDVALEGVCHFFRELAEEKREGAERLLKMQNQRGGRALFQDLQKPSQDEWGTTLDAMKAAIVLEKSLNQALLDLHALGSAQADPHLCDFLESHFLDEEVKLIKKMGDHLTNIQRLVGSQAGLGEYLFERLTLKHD
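Read-out: endpoint 1-AMA fluorescence, excitation 380 nm and emission 535 nm, after compounds sit 10 min at room temperature with 10 uM horse-spleen apoferritin in 50% saturated 1-AMA/PBS. Values come from four-parameter Hill fits.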
ATXN2 expr inh: ATXN2 expression inhibition; HEK-293 ATXN2-luciferase reporter, luminescence, 24 h; AID 1745845; hit rate 0.72% among 360,000; Potency, µM (series often up to 57 µM), inactives show at the highest dose activity change, negative = inhibition, most hits filed as inhibitors; note: % is set by controls: 0 for no effect and ±100 for the full control effect; nearly all actives have a fitted effect of over 55% in size
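qHTS (up to 57 uM final) was run with 24 h compound exposure of reporter cells at 37 °C. Each well was multiplexed: SteadyGlo luminescence measured ATXN2-luciferase expression after a fluorogenic Gly-Phe-AFC viability readout (25 uM final).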
HepG2 viability: kills HepG2 cells in TGF-b inhibitor counter-screen; HepG2 CAGA-GFP viability, ATP luminescence, 18 h; Potency, µM (top dose mostly 46.1 µM), for the others: at the highest dose activity change, negative = cytotoxicity, most hits filed as cytotoxic; hit rate 0.76% among 410,000; AID 588856
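CellTiter-Glo luminescence gave cytotoxicity after 18 hours at 37 degrees C. The cells were HepG2 CAGA-GFP in 1% FBS DMEM, stimulated with 500 pg/mL TGF-beta after compound addition. %Activity was normalised to no-cell wells (complete cell-killing) and DMSO (no toxicity), and curves were fitted and classified.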
ATXN viability: reduces viability in counter-screen for ATXN expression inhibitors | S2 cells (HEK-293 line with an ATXN2-luciferase reporter) viability, CellTiter-Fluor protease fluorescence, 24 h | Potency, µM (top dose mostly 56.7 µM), most hits filed as cytotoxic | hit rate 0.49% among 400,000; note: nearly all actives have a fitted effect of over 40% in size
TGFb SMAD3 inh: inhibitors of TGF-b signaling | HepG2 CAGA-GFP TGF-b/SMAD3 reporter, GFP fluorescence, 18 h; TGF-beta stimulated, 500 pg/mL final | Potency, µM (doses to about 46.1 µM), for the others: top-dose activity, negative = inhibition, usual class: inhibitors | hit rate 1.2% among 410,000; note: % is set by controls: 0 for no effect and ±100 for the full control effect; nearly all actives have a fitted effect of over 65% in size
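HEPG2 CAGA-GFP cells (1000/well, DMEM with 1% FBS) were pre-incubated 2 h at 37 degrees C, given compound by pin tool, then stimulated with TGF-beta at 500 pg/mL final for 18 h before per-cell GFP fluorescence imaging.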
* hit, by the source's call; i = inactive; ? = inconclusive; nt = no result given; ! = not confirmed by another sample; [ ] = dose if it differs, or a comment. Hits are enriched below; roughly 2.4% of the tested compounds scored in any of these assays. Calls come from the whole dose curve; as a rule, active = well fitted curve in the direction sought with a large enough effect; inconclusive = small, poorly fitted or top-dose-only effect, or another doubt; inactive = no such curve, though single readings can be large; an effect the other way counts as inactive or inconclusive. Potency is the fitted concentration of half-maximal effect.

SMILES	Apoferritin bind	ATXN2 expr inh	HepG2 viability	ATXN viability	TGFb SMAD3 inh
CC1CCCC(C)N1CCCNC(=O)c1ccc2c(c1)NC(=O)c1ccccc1S2 (stereo not given)	-14%	-13%	-20%	i	-12%
CN(C(=O)COC(=O)c1ccccc1Nc1ccccc1)c1c(N)n(Cc2ccccc2)c(=O)[nH]c1=O	nt	?	14%	i	?
O=C1N/C(=N\N=C\c2ccco2)SC1Cc1ccccc1[N+](=O)[O-] (stereo not given)	1%	nt	-15%	11µM*	-29%
C=CC(=O)Nc1cccc(Oc2ccnc3[nH]ccc23)c1	nt	-33%	2%	8.9µM*	?
CCC(=O)N1CCc2cc(Br)cc(S(=O)(=O)NCCc3ccccc3)c21	15%	-17%	4%	?	?
Cc1ccnc(NS(=O)(=O)c2ccc(NC(=O)Nc3ccc(S(=O)(=O)Nc4nccc(C)n4)cc3)cc2)n1	nt	-9%	nt	nt	nt
Cc1ccc(Nc2cc(C)c3ccc(O)cc3n2)cc1C	?	nt	10µM*	i	?
Cc1cnc2ccccc2c1/C=C/c1ccc(N)cc1	nt	nt	-28%	nt	-18%
Nc1nc(=S)c2[nH]cnc2[nH]1	1%	4µM*!	1.4µM*	?	?
COc1ccccc1CN1CN(S(=O)(=O)c2ccccc2)c2nc3ccccc3nc21	-7%	0%	3%	i	-3%
CCCCCCOc1ccc(/C=C/C(=O)Nc2sc3c(c2C(=O)OC)CCC3)cc1OC	2%	?	-102%	14µM*	7.9µM*
COC(=O)C1=C(C)N(Cc2ccccc2)C(=NCCc2cccnc2)N[C@H]1c1ccc(Br)cc1	?	32µM*	16µM*	?	?
Cc1cccc(Cn2cccc2CNS(=O)(=O)c2ccc(Br)cc2)c1	41%	?	-107%	?	16µM*
CCCOc1cccc(-c2cc(C(=O)N/N=C/c3cccnc3)c3ccccc3n2)c1	?	24%	5%	i	?
Cc1[nH]c(-c2ccc(F)cc2)cc1C(=O)N1CCN(c2cccc(Cl)c2)CC1	-2%	?	-81%	?	25µM*
NS(=O)(=O)c1ccc(N2CCCCS2(=O)=O)cc1	nt	-17%	nt	i	nt
Cn1nnnc1Sc1ncnc2scc(-c3cc4ccccc4o3)c12	nt	5.6µM*	4.5µM*	13µM*	2.5µM*
COCCNC(=O)CSc1c2c(nc3cc(Cl)ccc13)CCCC2	-6%	nt	-24%	nt	?
CCOc1ccc(-c2cc(C(=O)NCCCn3ccnc3)c3cc(Br)ccc3n2)cc1	3%	-18%	-92%	?	14µM*
CCn1c2ccccc2c2cc(CN3CCN(Cc4ccc(Br)cc4)CC3)ccc21	47%	nt	11µM*	nt	?
Cc1cc(C)c2nccc(/C=C/c3ccc(N(C)C)cc3)c2c1	nt	nt	-20%	nt	-15%
CC(=O)Nc1ccc(NC(=O)CSc2ccc(-c3ccc4c(c3)OCO4)nn2)cc1	4%	6%	-11%	i	3%
O=C(Nc1ccc2nc3n(c(=O)c2c1)CCCC3)c1cc([N+](=O)[O-])ccc1F	-12%	25µM*	-60%	nt	?
OC(c1cccc(F)c1)c1ncc(-c2ccc(Oc3ccccc3)cc2)[nH]1 (stereo not given)	nt	-23%	-74%	?	?
CCCCC[C@H]1CN(CCCC)C(=O)[C@@H]1CC(=O)NCc1ccc(OC)cc1	-21%	-21%	-19%	i	?
COc1cccc(N2CCN(C(=O)Cn3ncc4c3-c3ccccc3OC4)CC2)c1	15%	-24%	-8%	?	-24%
COc1ccccc1-c1nnc(SCC(=O)NCc2c(C)c(Cl)cc(C(C)C)c2O)o1	-17%	?	-101%	?	18µM*
COc1ccc(-c2c(C3C4C=CCC(C)C4C(=O)N3Cc3ccccc3)ccc3ccccc23)cc1 (stereo not given)	58%	nt	-1%	nt	-3%

Compound activity deposited in PubChem BioAssay by National Center for Advancing Translational Sciences (NCATS).
